Measurements as given in PubChem BioAssay AID1159580 (chemical genetic matrix, 2015).
The campaign covered roughly 5,500 compounds. About 2,000 (36%) were called active. About 18% were inconclusive and are not listed. Cut-off read from the data, not from the text of the source: active = normalized growth mostly below about 0.91 (no sharp cut-off); inconclusive = no clear call, values can overlap the other calls; inactive = mostly above about 0.92. The list shows a part of the results.

Test: chemical genetic growth profiling, strain panel (AID 1159580);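 note: tested at 20 µM; growth read once vehicle control cultures reached saturation at 30 °C; 1 = growth at the plate median or of vehicle wells; lower values mean less growth of the strain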
Settings: S. cerevisiae deletion strains, growth OD

Measured: normalized growth

Cc1cn([C@H]2C=C[C@@H](CO)O2)c(=O)[nH]c1=O
inactive: locus YAL040C, strain CLN3, stronger effect = lower value 0.999 | locus YCL061C, strain MRC1 (second series), stronger effect = lower value 1.01 | locus YDR363W, strain ESC2, stronger effect = lower value 0.976 | locus YER002W, strain NOP16, stronger effect = lower value 1 | locus YGR078C, strain PAC10, stronger effect = lower value 1.02 | locus YMR263W, strain SAP30, stronger effect = lower value 0.998 | locus YMR307W, strain GAS1, stronger effect = lower value 0.994 | locus YNL175C, strain NOP13, stronger effect = lower value 0.993 | locus YNL197C, strain WHI3, stronger effect = lower value 0.995 | locus YNL224C, strain SQS1, stronger effect = lower value 1 | locus YNL322C, strain KRE1, stronger effect = lower value 0.994 | locus YOR083W, strain WHI5 (second series), stronger effect = lower value 1.06 | locus YPL055C, strain LGE1, stronger effect = lower value 0.974 | locus YPL241C, strain CIN2, stronger effect = lower value 1
